test: inhibition of yeast nuclear histone deacetylase activity – cell lysate, fluorescence, yeast nuclear extract, mechanism study for Sdo1 growth activator project, dose response (AID 463208); settings: yeast nuclear extract HDAC activity, fluorogenic substrate;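 active = AC50 at most tenfold above the top tested concentration; inconclusive = flat fit with 30 to 70% activity, or a poor fit; inactive = AC50 over tenfold above the top dose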

AC50, inactive:
CCOC(=O)/C=C1\SCC(=O)N1CC(=O)NC1CCCCC1 > 50 µM
Cc1nn(-c2ccccc2)c(C)c1NC(=O)c1cccs1 > 50 µM
CC(=O)N(c1ccccc1)C1C(=O)C(=O)c2ccccc2C1=O (configuration not stated) > 50 µM
Cc1ccc(Cn2c(Sc3nccc(C)n3)nc3c2c(=O)[nH]c(=O)n3C)cc1 > 50 µM
CC(C)C(C(=O)Nc1cccnc1)N1C(=O)c2ccccc2C1=O (configuration not stated) > 50 µM
CCOc1ccc(C(=O)NC(=S)NCc2cccnc2)cc1 > 50 µM
Cc1nc(CS(=O)(=O)c2ccccc2)cc(N2CCOCC2)n1 > 50 µM
CCOc1cccc(C(=O)NC(=S)NCc2cccnc2)c1 > 50 µM
COc1ccc(-c2nc3ccccc3o2)cc1NC(=O)c1ccc(Br)o1 > 50 µM
CCN(CC)CCCNC(=O)C1CCNCC1 > 50 µM
Cc1nn(Cc2ccc(Cl)cc2)c(C)c1NC(=O)CSc1n[nH]c(C)c1[N+](=O)[O-] > 50 µM
CC(=O)N(C1=C(Cl)C(=O)c2ccccc2C1=O)C1CCCCC1 > 50 µM
O=C(COC(=O)Cc1cccs1)Nc1ccccc1 > 50 µM
CCSc1nnc([C@H](CCSC)NC(=O)OC(C)(C)C)o1 > 50 µM
CN(C)CCCNC(=O)C1CCNCC1 > 50 µM
O=C(C(c1ccccc1)c1ccccc1)N(Cc1cccs1)C1CCS(=O)(=O)C1 (configuration not stated) > 50 µM
COc1ccc(-c2nc3ccccc3s2)cc1NC(=O)c1ccc(Br)o1 > 50 µM
Cc1sc(NC(=O)c2ccnn2C)c(C#N)c1-c1ccccc1 > 50 µM
Cc1c(/C=N/NC(=O)c2cccc(F)c2)cnn1C > 50 µM
O=C(Nc1cccc(Cl)c1)c1ccc(NCC2CCCO2)c([N+](=O)[O-])c1 (configuration not stated) > 50 µM
Cc1c(/C=N/NC(=O)c2ccc(F)cc2)cnn1C > 50 µM
COc1cc(/C=N/NC(=O)CCC(=O)NCc2ccccc2)cc(OC)c1OC > 50 µM

From PubChem BioAssay AID463208 (Broad Institute, 2010)
